High-throughput results from PubChem BioAssay.
Shown is part of a subset that was picked to be rich in hits.
ClpP mod: qHTS Assay for Activators of ClpP | AID 651965, 2013 | 340,000 compounds, 1.9% hits | Potency, µM (top dose mostly 57.5 µM), for the others: at the highest dose activity change, negative = active | purified B. subtilis ClpP, FRET peptide cleavage, 20 min | ATP-dependent Clp protease proteolytic subunit (Bacillus subtilis (strain 168)), P80244; active = well fitted falling curve with a large enough effect; inconclusive = small, poorly fitted or top-dose-only effect; inactive = no such curve, though single readings can be large or run the other way; note: potency is the fitted concentration of half-maximal effect; the source files actives as falling curves though it sought activators and does not explain the sign; nearly all actives have a fitted effect of over 65% in size
Target sequence (P80244 whole entry, looked up): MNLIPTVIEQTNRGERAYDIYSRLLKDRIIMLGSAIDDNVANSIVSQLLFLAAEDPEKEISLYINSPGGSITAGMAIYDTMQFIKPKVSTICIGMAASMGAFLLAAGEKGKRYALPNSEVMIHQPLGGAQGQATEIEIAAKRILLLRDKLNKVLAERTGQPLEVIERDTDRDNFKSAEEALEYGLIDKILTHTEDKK
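FRET quenching reversal measured ClpP activation: 10 microg/mL B. subtilis ClpP at pH 8 with the FRET-FV decapeptide, read at 430 nm after 320 nm excitation. The 20-min minus 0-min signal was scaled between DMSO/no-enzyme wells and ADEP (5.8 microM final).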
Rango release inh: inhibition of RanGTP-driven Rango-importin beta dissociation. O95149+P62826. Biochemical FRET Rango-importin beta, RanGTP-induced dissociation. Potency, µM (top dose mostly 46.1 µM), without a hit: at the highest dose activity change, negative = inhibition. 340,000 compounds, 0.071% hits; note: potency is the fitted concentration of half-maximal effect; % of control where 0% means no effect; nearly all actives have a fitted effect of over 45% in size
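Rango FRET biosensor (snurportin-1 IBB flanked by N-terminal EYFP and C-terminal CFP10) at 0.1 uM, with 0.25 uM importin beta in PBS, 1mM DTT, 0.02% Tween-20, 0.1% BSA. 0.6 uM Ran, 2mM GTP and 0.2 uM RCC1 were then added for 45 min at room temperature. Inhibition read as loss of FRET rise.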
Rango complex inh: prevents formation of the Rango-importin beta complex; Rango CFP/YFP FRET sensor + importin beta, 45 min; Potency, µM (series often up to 92.2 µM), for inactives: top-dose inhibition of complex formation; 340,000 compounds, 0.031% hits; AID 540263;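 note: potency is the fitted concentration of half-maximal effect; 0% = DMSO wells and 100% = buffer wells lacking importin beta; nearly all actives have a fitted effect of over 15% in size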
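FRET biosensor Rango (snurportin 1 IBB between N-terminal EYFP and C-terminal Cerulean), 50 nM in PBS/1 mM DTT/0.02% Tween-20/0.1% BSA, preincubated 5 min RT with compound; 0.125 microM importin beta added, 45 min RT, CFP/YFP FRET ratio read.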
MBNL1 CUG block: inhibitors of human MBNL1 binding to CUG repeat RNA | TR-FRET MBNL1-His/biotin-(CUG)12 binding, 665/545 ratio | 280,000 compounds, 0.036% hits | Potency, µM (titrated, usually from 57.5 µM), without a hit: top-dose activity change, negative = inhibition, actives largely listed as inhibitors | Q9NR56; active = well fitted inhibition curve with a large enough effect in the signal ratio, with a control signal flat, not every such curve was filed as active; inconclusive = small, poorly fitted or top-dose-only effect, or effect the other way, or a change in a side signal; inactive = no such curve, though single readings can be large or run the other way; the % refers to the signal ratio; note: potency is the fitted concentration of half-maximal effect; % is set by controls: 0 for no effect and ±100 for the full control effect
Target sequence (Q9NR56 whole entry, looked up): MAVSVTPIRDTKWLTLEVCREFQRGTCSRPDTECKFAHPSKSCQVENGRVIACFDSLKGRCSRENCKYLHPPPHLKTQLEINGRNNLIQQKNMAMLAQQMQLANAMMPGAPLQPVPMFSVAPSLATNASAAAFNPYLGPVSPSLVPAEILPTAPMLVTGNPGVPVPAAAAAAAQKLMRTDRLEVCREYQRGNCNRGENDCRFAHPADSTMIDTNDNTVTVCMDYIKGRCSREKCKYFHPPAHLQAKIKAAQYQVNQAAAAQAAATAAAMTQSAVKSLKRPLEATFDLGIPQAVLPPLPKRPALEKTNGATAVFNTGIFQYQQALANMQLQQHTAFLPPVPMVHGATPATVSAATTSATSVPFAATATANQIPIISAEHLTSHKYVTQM
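TR-FRET between His-tagged MBNL1 and biotin-(CUG)12 RNA, detected with Tb anti-His antibody (0.055 ng/ul) and streptavidin-XL665 (5 nM), 60 min at room temperature. Compounds titrated 92 nM to 58 uM; 665/545 nm ratio normalized to buffer and complex controls.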
CBFb RUNX1 block: CBF-beta/RUNX1 interaction disruption; Q01196+Q13951; AlphaScreen CBFb-His/RUNX1-biotin binding, biochemical; Potency, µM (doses to about 59.8 µM), without a hit: at the highest dose activity, negative = inhibition, hits mostly inhibitors; 230,000 tested, under 10 active; AID 1477; active = well fitted curve in the direction sought with a large enough effect; inconclusive = small, poorly fitted or top-dose-only effect, or effect the other way, or another doubt; inactive = no such curve, though single readings can be large or run the other way; note: % of control where 0% means no effect
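Compounds were screened at multiple concentrations against a preformed CBF-beta(His)/RUNX1(biotin) complex (30 nM of each) for 15 min at room temperature, followed by 90 min with nickel and streptavidin beads and AlphaScreen reading.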
* hit, by the source's call; ? = inconclusive; . = not tested or not shown. Unless noted, calls come from the whole dose curve.

SMILES | ClpP mod | Rango release inh | Rango complex inh | MBNL1 CUG block | CBFb RUNX1 block
CCOc1ccc(N(C(C)=O)c2nc(C)cc(C)c2C#N)cc1 | 25.1µM* | 12.0% | 0.7% | 16.9% | 6.0%
Cc1nc(NCc2ccco2)c2c(C)c(C)sc2n1 | 0.5% | 6.1% | -1.6% | -5.4% | 2.1%
CCNC(=O)NC(=O)C(C)OC(=O)c1oc2ccc(OC)cc2c1C (stereo unspecified) | 31.6µM* | 4.2% | 4.5% | 6.8% | 2.1%
CN(C(=O)COC(=O)c1ccccc1NCCO)C1CCS(=O)(=O)C1 (stereo unspecified) | 20µM* | 1.6% | 0.3% | . | .
N#Cc1c(-c2ccc(Cl)cc2)ccn2nc(CCC(=O)O)nc12 | 25.1µM* | -8.2% | -1.5% | ? | 1.0%
O=C(COC(=O)C12CC3CC(CC(C3)C1)C2)NCC1CCCO1 (stereo unspecified) | -3.0% | . | . | . | .
O=C(/C=C/Nc1ccc([N+](=O)[O-])cc1Br)c1cccc2ccccc12 | 25.1µM* | -10.2% | ? | 0.6% | -1.9%
Cc1c(-c2ccccc2)[n+](=O)c(-c2ccco2)c(C)n1[O-] | 28.2µM* | -8.3% | -0.3% | 8.1% | 9.3%
Cc1ccc(NC(=O)Nc2nnc(N(C)Cc3ccccc3)s2)cc1 | 1.4% | . | . | . | .
COC(=O)CCCC[C@H]1SC[C@H]2NC(=O)N[C@]21O | . | . | . | 0.316µM* | -26.1%
COCCn1c(=NC(=O)c2ccc(S(=O)(=O)N3CCCc4ccccc43)cc2)sc2cc(S(C)(=O)=O)ccc21 | -5.4% | 4.9% | 2.2% | -1.5% | 1.4%
Cc1cc(=O)oc2cc(OCc3ccc(S(=O)(=O)N4CCOCC4)cc3)ccc12 | 3.16µM* | 1.2% | -5.5% | 7.7% | -2.3%
CCCc1nc2sc3c(=O)n(N)cnc3c2c2c1COC(C)(C)C2 | . | . | . | -1.1% | -1.2%
CCOC(=O)c1c(NC(=O)CSc2ccccc2C(=O)O)sc(C)c1C | 15.8µM* | -27.5% | ? | -25.0% | -2.7%
N#C/C(=C\c1c(N2CCCCC2)nc2ccccn2c1=O)C(=O)NC1CCS(=O)(=O)C1 (stereo unspecified) | 3.98µM* | ? | ? | . | ?
O=C1c2oc3ccccc3c(=O)c2C(c2ccccc2)N1Cc1ccc2c(c1)OCO2 (stereo unspecified) | -2.7% | . | . | . | .
Cc1cc(=O)oc2c(C)c(OCC(=O)N(C)C)ccc12 | 15.8µM* | -8.7% | -3.0% | 1.8% | -1.1%
COc1ccc(OC)c(CCNC(=O)c2cc3cccc4c3n2CC(C)S4)c1 (stereo unspecified) | 31.6µM* | . | . | . | .
CN(C(=O)COc1ncnc2ccccc12)C1CCCCC1 | 22.4µM* | -4.7% | -2.9% | . | .
COc1ccc2oc(C(=O)NC(C)c3ccccn3)c(C)c2c1 (stereo unspecified) | 25.1µM* | 22.5% | -1.0% | . | .
COc1ccc(CC(NC(C)=O)C(=O)NC2CCN(c3nc(C)cc(C)c3C#N)CC2)c(OC)c1 (stereo unspecified) | 12.6µM* | -21.4% | ? | 18.8% | 0.3%
COc1ccc(-c2cc3cc4c(cc3cn2)OCO4)cc1 | 14.1µM* | 4.0% | 2.0% | . | .
O=C1c2ccccc2NC(c2ccccc2)N1Cc1ccco1 (stereo unspecified) | 28.2µM* | -8.0% | 0.8% | 5.1% | 0.7%
COc1cc(OC)cc(-c2nnc3n2N=C(c2ccc(OC)cc2OC)CS3)c1 | . | . | . | . | -29.3%
O=C(CCn1c(=O)c2cccn2c2cccnc21)N1CCN(c2ccc(F)cc2)CC1 | -15.2% | . | . | . | .
SMILES | ClpP mod | Rango release inh | Rango complex inh | MBNL1 CUG block | CBFb RUNX1 block
COc1ccc(NC(=O)CCCc2ccccc2)c(OC)c1 | -3.0% | 16.4µM* | -0.1% | -4.3% | .
COC(=O)c1cc(C)nc2c1c(=O)nc(SCc1ccccc1C)n2C1CC1 | -2.6% | . | . | . | .
COC(=O)c1ccccc1NC(=O)C(CCS(C)(=O)=O)NC(C)=O (stereo unspecified) | 28.2µM* | 0.1% | 0.4% | -6.5% | 1.6%
O=C(NCc1ccccc1Cl)c1cc2cccc3c2n1CCS3 | 28.2µM* | . | . | . | .
CC1(C)CC(=O)C2=C(C1)Nc1ccccc1NC2c1cccs1 (stereo unspecified) | . | -1.4% | -2.0% | 3.9% | 2.5%
CCC(C)NCC(=O)Nc1ccc(-c2nc3cc(NC(=O)CNC(C)CC)ccc3o2)cc1 (stereo unspecified) | 12.6µM* | -16.6% | -3.2% | -10.1% | 3.0%
Cc1sc2ncnc(N3CCN(C(=O)c4ccco4)CC3)c2c1C | . | -13.1% | 7.1% | -8.5% | -0.4%
O=C(O)CN(c1ccccn1)S(=O)(=O)c1ccc(Cl)cc1 | ? | -16.4% | -1.0% | -3.9% | 2.3%
CCOC(=O)c1ccc2[nH]c(C)c(CCC(C)=O)c(=O)c2c1 | ? | 3.4% | -1.0% | -5.4% | -2.2%
CC(C)C(=O)SCCCCCCC(=O)Nc1nc(-c2ccccc2)cs1 | . | . | . | . | 17.3%
Cc1cccc2c1N(Cc1ccccc1OCCC(C)C)C(=O)C2=O | 0.5% | . | . | . | .
CCOC(=O)[C@]12CCCC=C1N(Cc1ccccc1)C(=O)[C@H](CC(=O)N1CCOCC1)C2 | 0.1% | . | . | . | .
O=C(O)[C@@H]1CCCN1C(=O)COc1ccc2c3c(c(=O)oc2c1)CCC3 | 5.2% | ? | -0.2% | 20.6% | .
Cc1[nH]c(=O)[nH]c1C(=O)CCCCC(=O)O | -2.4% | -2.3% | 3.8% | 0.0891µM* | .
O=C(Nc1ccccn1)c1ccc(C(=O)c2ccccc2)cc1 | . | 0.0% | 7.3% | . | .
CC(=O)Nc1ccc2[nH]c(C)c(CC=C(Cl)Cl)c(=O)c2c1 | 31.6µM* | -6.3% | 6.7% | 2.3% | 2.4%
CNC(=O)Cn1c(C)cc(=O)c2cccc(OC)c21 | 1.6% | -1.8% | 3.7% | . | -1.7%
CCCCCCc1ccc(-c2ncc(N)cn2)cc1 | 31.6µM* | -3.1% | 1.3% | 2.5% | -2.1%
CCN1CCc2c(C#N)c(N3CCOCC3)nc(NCc3ccccc3)c2C1 | 2.3% | ? | ? | 8.2% | -2.5%
COc1ccc(S(=O)(=O)N2CCCC2)cc1OC | . | -14.6% | -4.2% | -3.9% | .
Nc1nc(NCCOCCO)nc(NCC2CCCO2)c1[N+](=O)[O-] (stereo unspecified) | 1.8% | 7.6% | 7.2% | . | -4.6%
Clc1ccc2[nH]c3c(N4CCC5(CC4)OCCO5)ncnc3c2c1 | 12.6µM* | 0.4% | ? | 6.2% | 4.0%
C=CCn1c(=NC(=O)c2ccc(S(=O)(=O)N3CCc4ccccc4C3)cc2)sc2cc(S(N)(=O)=O)ccc21 | -2.1% | -12.2% | -0.1% | ? | -28.7%
COc1ccc(NC(=O)CSC2=Nc3ccccc3C3=NC(CCC(=O)NCc4cccs4)C(=O)N23)cc1 (stereo unspecified) | -3.8% | . | . | . | .
O=C(NCc1cccc(Br)c1)c1cccn1-c1nnc(N2CCCCC2)s1 | -29.5% | . | . | . | .
Cc1cc(C)c(NC(=O)C(=O)NCCc2csc(-c3ccc(F)cc3)n2)c(C)c1 | 12.9% | . | . | . | .
COc1ccc(Nc2c(-c3ccc(Cl)cc3)nc3cnccn23)cc1OC | -2.8% | . | . | . | .
Cc1cn2c(=O)c(S(=O)(=O)NCc3ccccc3Cl)c(C)nc2s1 | 15.8µM* | . | . | . | .
